Common to all, as to assay: yeast three-hybrid, YBZ-1, SC-Leu-His + 0.5 mM 3-AT, 4 days
Conditions in all cases: tags: N-Gal4 AD-HA kept; label: inside an RPR1-promoter hybrid RNA with tandem MS2 sites; ssRNA

One assay concerns the target PUM1 PUF domain R3-RPK (Homo sapiens, UniProt Q14671 828-1176, C935R;R936P;Q939K). The procedure, abridged: (§1)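 Pumilio-1 PUF domain libraries, randomized at the three base-contacting residues of each repeat, were co-expressed with matching RNA elements from a centromeric plasmid in strain YBZ-1, which carries a LexA–MS2 coat fusion and a HIS3 reporter. Transformants grew for four days on SC-Leu (input) or on SC-Leu-His + 0.5 mM 3-AT (selection), and the repeat regions were PCR-amplified and Illumina-sequenced. The interaction score is the log change in variant frequency from input to selection. That logarithm is base 2, with a pseudocount of 1 where a variant was absent.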

A further assay deals with PUM1 PUF domain R7-KWN (Homo sapiens, UniProt Q14671 828-1176, S1079K;N1080W;E1083N). The procedure, abridged: as §1
Another assay addresses PUM1 PUF domain R5-RRI (Homo sapiens, UniProt Q14671 828-1176, C1007R;Q1011I). The method in brief: as §1
In a further assay the target is PUM1 PUF domain R5-RNL (Homo sapiens, UniProt Q14671 828-1176, C1007R;R1008N;Q1011L). The procedure, abridged:
as §1

In another assay the target is PUM1 PUF domain R1-KTY (Homo sapiens, UniProt Q14671 828-1176, S863K;R864T;Q867Y). The procedure, abridged:
as §1

The target of another assay is PUM1 PUF domain R1-RRQ (Homo sapiens, UniProt Q14671 828-1176, S863R). The procedure, abridged:
as §1

For another assay, the target named is PUM1 PUF domain R4-DHV (Homo sapiens, UniProt Q14671 828-1176, N971D;Q975V). The method in brief: as §1
Another assay has as its target PUM1 PUF domain R4-WSS (Homo sapiens, UniProt Q14671 828-1176, N971W;H972S;Q975S). The procedure, abridged:
as §1

A further assay concerns the target PUM1 PUF domain R5-NAI (Homo sapiens, UniProt Q14671 828-1176, C1007N;R1008A;Q1011I). The method in brief: as §1
Another assay deals with T1, PUM1 PUF domain R6-AFR (Homo sapiens, UniProt Q14671 828-1176, N1043A;Y1044F;Q1047R).
T1 sequence: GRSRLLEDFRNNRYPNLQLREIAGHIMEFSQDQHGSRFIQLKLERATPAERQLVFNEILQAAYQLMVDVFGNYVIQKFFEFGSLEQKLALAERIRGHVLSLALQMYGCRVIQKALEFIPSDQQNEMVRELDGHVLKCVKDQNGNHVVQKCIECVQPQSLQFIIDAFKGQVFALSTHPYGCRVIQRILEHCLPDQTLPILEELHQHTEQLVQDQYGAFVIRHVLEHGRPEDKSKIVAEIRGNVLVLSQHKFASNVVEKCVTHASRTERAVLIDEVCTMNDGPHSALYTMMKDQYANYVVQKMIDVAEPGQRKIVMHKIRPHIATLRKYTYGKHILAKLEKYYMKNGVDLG
The procedure, abridged: as §1

The target of a further assay is PUM1 PUF domain R8-FYF (Homo sapiens, UniProt Q14671 828-1176, N1122F;Q1126F). The procedure, abridged:
as §1

Sequence of PUM1 PUF domain R5-RRI (Q14671 828-1176 C1007R/Q1011I): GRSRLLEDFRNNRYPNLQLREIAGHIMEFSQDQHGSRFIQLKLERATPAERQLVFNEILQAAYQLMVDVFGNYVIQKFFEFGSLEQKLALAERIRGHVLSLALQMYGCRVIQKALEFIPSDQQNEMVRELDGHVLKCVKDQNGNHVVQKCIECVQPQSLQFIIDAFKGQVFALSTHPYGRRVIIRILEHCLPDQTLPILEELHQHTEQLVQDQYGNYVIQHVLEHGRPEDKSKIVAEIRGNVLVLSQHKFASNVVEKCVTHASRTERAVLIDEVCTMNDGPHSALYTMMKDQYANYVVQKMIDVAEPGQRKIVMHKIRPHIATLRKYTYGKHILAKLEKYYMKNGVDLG
Sequence of PUM1 PUF domain R4-WSS (Q14671 828-1176 N971W/H972S/Q975S): as the sequence (Q14671 828-1176 C1007R/Q1011I) above, with N144W, H145S, Q148S, R180C, I184Q counted along it
Sequence of PUM1 PUF domain R1-RRQ (Q14671 828-1176 S863R): as the sequence (Q14671 828-1176 C1007R/Q1011I) above, with S36R, R180C, I184Q counted along it

On to “GGCUAGAACUAGUGGAUCCCCCGGCGCCCGGCGGCUCGAGCCCGGGUAAGUGUAAUUAGUCUGCAUGCCGCCGGGCGCCAUGCCUGCAGGUCGACUCUAGAAAACAUG”, for which the binding signal with PUM1 PUF domain R3-RPK is 4.23 log2 enrichment (interaction score). For the sequence “GGCUAGAACUAGUGGAUCCCCCGGCGCCCGGCGGCUCGAGCCCGGGUAAGUCUAAAUAGUCUGCAUGCCGCCGGGCGCCAUGCCUGCAGGUCGACUCUAGAAAACAUG”, in the assay with PUM1 PUF domain R7-KWN, the binding signal is 5.98 log2 enrichment (interaction score). With “GGCUAGAACUAGUGGAUCCCCCGGCGCCCGGCGGCUCGAGCCCGGGUAAGUGUCAAUAGUCUGCAUGCCGCCGGGCGCCAUGCCUGCAGGUCGACUCUAGAAAACAUG”, the binding signal with PUM1 PUF domain R5-RRI was 3.62 log2 enrichment (interaction score); with PUM1 PUF domain R5-RNL, 2.83 log2 enrichment (interaction score). With “GGCUAGAACUAGUGGAUCCCCCGGCGCCCGGCGGCUCGAGCCCGGGUAAGUGUAAAUUGUCUGCAUGCCGCCGGGCGCCAUGCCUGCAGGUCGACUCUAGAAAACAUG”, the binding signal in the assay with PUM1 PUF domain R1-KTY was 3.93 log2 enrichment (interaction score); with PUM1 PUF domain R1-RRQ, 4.29 log2 enrichment (interaction score).

On to “GGCUAGAACUAGUGGAUCCCCCGGCGCCCGGCGGCUCGAGCCCGGGUAAGUGUACAUAGUCUGCAUGCCGCCGGGCGCCAUGCCUGCAGGUCGACUCUAGAAAACAUG”, for which the figures for the binding signal with PUM1 PUF domain R4-DHV and with PUM1 PUF domain R4-WSS were 5.75 log2 enrichment (interaction score) and 2 log2 enrichment (interaction score), respectively.

On to “GGCUAGAACUAGUGGAUCCCCCGGCGCCCGGCGGCUCGAGCCCGGGUAAGUGUUAAUAGUCUGCAUGCCGCCGGGCGCCAUGCCUGCAGGUCGACUCUAGAAAACAUG”, for which the binding signal with PUM1 PUF domain R5-NAI is 3.43 log2 enrichment (interaction score); with PUM1 PUF domain R5-RRI, 4.69 log2 enrichment (interaction score); in the assay with PUM1 PUF domain R5-RNL it was 3.54 log2 enrichment (interaction score).

In the case of “GGCUAGAACUAGUGGAUCCCCCGGCGCCCGGCGGCUCGAGCCCGGGUAAGUGCAAAUAGUCUGCAUGCCGCCGGGCGCCAUGCCUGCAGGUCGACUCUAGAAAACAUG”, the binding signal in the assay with PUM1 PUF domain R6-AFR is 4.86 log2 enrichment (interaction score). For the sequence “GGCUAGAACUAGUGGAUCCCCCGGCGCCCGGCGGCUCGAGCCCGGGUAAGCGUAAAUAGUCUGCAUGCCGCCGGGCGCCAUGCCUGCAGGUCGACUCUAGAAAACAUG”, in the assay with PUM1 PUF domain R8-FYF, the binding signal was 2.55 log2 enrichment (interaction score).

The record behind these values is paper PMC8384837, “Expanding the binding specificity for RNA recognition by a PUF domain”.
